The supplement of paper PMC3545927
The list shows a part of the results. How many sequences the whole screen found active is unknown.

Biological target: furin, P09958
Test: furin cleavage Z-score vs untreated control; higher = more cleavage, active = 3.5 or more, inactive = 1 or less, 8 variable residues between constant flanks
In short: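 Abundance of DNA freed from bead-bound 8-mer peptide–cDNA fusions by purified furin was measured as sequencing read counts after PCR adapter tagging. Cutting ran 7.5, 15 or 30 min in 0.01 ml of 50 mM HEPES pH 7.5 with CaCl2 and NaCl at 1:10 enzyme:substrate. The cleavage Z-score expresses these log counts against furin-free reactions after lowess adjustment and median absolute deviation scaling.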

furin, P09958, sequence (P09958 whole entry): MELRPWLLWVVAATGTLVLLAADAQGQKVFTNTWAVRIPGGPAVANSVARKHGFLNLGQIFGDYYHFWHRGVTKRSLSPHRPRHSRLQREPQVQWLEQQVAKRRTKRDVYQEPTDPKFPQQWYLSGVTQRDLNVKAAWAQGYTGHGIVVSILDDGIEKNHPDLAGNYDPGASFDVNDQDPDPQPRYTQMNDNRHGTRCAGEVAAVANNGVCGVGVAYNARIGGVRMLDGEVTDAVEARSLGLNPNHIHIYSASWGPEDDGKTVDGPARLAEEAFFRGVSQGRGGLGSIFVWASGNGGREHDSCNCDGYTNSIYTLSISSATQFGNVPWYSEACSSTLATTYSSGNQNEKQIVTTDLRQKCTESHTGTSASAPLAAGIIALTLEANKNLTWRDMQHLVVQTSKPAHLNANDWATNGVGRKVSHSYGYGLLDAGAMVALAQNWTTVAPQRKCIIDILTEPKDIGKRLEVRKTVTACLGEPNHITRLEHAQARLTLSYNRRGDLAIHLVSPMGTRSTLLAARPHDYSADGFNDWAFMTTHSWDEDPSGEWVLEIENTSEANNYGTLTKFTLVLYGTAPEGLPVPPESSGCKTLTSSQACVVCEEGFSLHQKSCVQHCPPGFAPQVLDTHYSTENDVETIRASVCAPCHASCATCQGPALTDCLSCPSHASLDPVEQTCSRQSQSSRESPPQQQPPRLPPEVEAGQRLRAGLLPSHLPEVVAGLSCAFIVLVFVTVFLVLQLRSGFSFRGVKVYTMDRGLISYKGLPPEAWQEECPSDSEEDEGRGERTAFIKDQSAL

CASPIRTPRAAGNASASA [FS-1083]
furin cleavage Z-score (7.5 min): 4.85 (active) | furin cleavage Z-score (15 min): 4.51 (active) | furin cleavage Z-score (30 min): 4.42 (active)

CALPARDKRAAGNASASA [FS-1026]
furin cleavage Z-score (7.5 min): 9.51 (active) | furin cleavage Z-score (15 min): 8.58 (active) | furin cleavage Z-score (30 min): 8.12 (active)

CASDIRTEEAAGNASASA [HC1486]
furin cleavage Z-score (7.5 min): 0.515 (inactive) | furin cleavage Z-score (15 min): -1.04 (inactive) | furin cleavage Z-score (30 min): -1.3 (inactive)

CALPNREDRAAGNASASA [FS-54]
furin cleavage Z-score (7.5 min): 0.255 (inactive) | furin cleavage Z-score (15 min): -1.19 (inactive) | furin cleavage Z-score (30 min): -1.7 (inactive)

CASRSLSRRSAGNASASA [FS-1088]
furin cleavage Z-score (7.5 min): 8.82 (active) | furin cleavage Z-score (15 min): 10.1 (active) | furin cleavage Z-score (30 min): 7.4 (active)

CAIPSGFRRSAGNASASA [FS-339]
furin cleavage Z-score (7.5 min): -0.371 (inactive) | furin cleavage Z-score (15 min): -1.96 (inactive) | furin cleavage Z-score (30 min): -0.569 (inactive)

CALRMFERRSAGNASASA [FS-1367]
furin cleavage Z-score (7.5 min): 0.304 (inactive) | furin cleavage Z-score (15 min): -0.351 (inactive) | furin cleavage Z-score (30 min): 0.543 (inactive)

CASRDRFRRSAGNASASA [FS-1282]
furin cleavage Z-score (7.5 min): 13 (active) | furin cleavage Z-score (15 min): 12.2 (active) | furin cleavage Z-score (30 min): 9.49 (active)

CADMMEECSQAGNASASA [HC1806]
furin cleavage Z-score (7.5 min): -0.946 (inactive) | furin cleavage Z-score (15 min): -0.28 (inactive) | furin cleavage Z-score (30 min): -0.569 (inactive)

CAAKVLVVLLAGNASASA [HC345]
furin cleavage Z-score (7.5 min): -0.548 (inactive) | furin cleavage Z-score (15 min): -0.603 (inactive) | furin cleavage Z-score (30 min): 0.816 (inactive)

CATHMRQMRSAGNASASA [FS-304]
furin cleavage Z-score (7.5 min): 5.44 (active) | furin cleavage Z-score (15 min): 7.85 (active) | furin cleavage Z-score (30 min): 7.29 (active)

CAAKSRQRRQAGNASASA [FS-1583]
furin cleavage Z-score (7.5 min): 9.65 (active) | furin cleavage Z-score (15 min): 11 (active) | furin cleavage Z-score (30 min): 7.11 (active)

CAAKSRQMRSAGNASASA [FS-321]
furin cleavage Z-score (7.5 min): 12.3 (active) | furin cleavage Z-score (15 min): 12.5 (active) | furin cleavage Z-score (30 min): 8.77 (active)

CANEKRQRRQAGNASASA [FS-552]
furin cleavage Z-score (7.5 min): 8.64 (active) | furin cleavage Z-score (15 min): 9.03 (active) | furin cleavage Z-score (30 min): 8.4 (active)

CAQALPVWARAGNASASA [HC1302]
furin cleavage Z-score (7.5 min): -0.162 (inactive) | furin cleavage Z-score (15 min): 0.223 (inactive) | furin cleavage Z-score (30 min): -0.716 (inactive)

CAATRDGKLPAGNASASA [HC284]
furin cleavage Z-score (7.5 min): 0.288 (inactive) | furin cleavage Z-score (15 min): -1.04 (inactive) | furin cleavage Z-score (30 min): 0.353 (inactive)

CATMRIVGPRAGNASASA [HC1182]
furin cleavage Z-score (7.5 min): 0.31 (inactive) | furin cleavage Z-score (15 min): 1.38 | furin cleavage Z-score (30 min): 0.463 (inactive)

CATTRCSGSWAGNASASA [HC1873]
furin cleavage Z-score (7.5 min): -2.28 (inactive) | furin cleavage Z-score (15 min): -0.493 (inactive) | furin cleavage Z-score (30 min): -0.341 (inactive)

CAGCIITSLTAGNASASA [HC681]
furin cleavage Z-score (7.5 min): -0.591 (inactive) | furin cleavage Z-score (15 min): -0.913 (inactive) | furin cleavage Z-score (30 min): -0.483 (inactive)

CAHEMEECSQAGNASASA [HC1795]
furin cleavage Z-score (7.5 min): 0.638 (inactive) | furin cleavage Z-score (15 min): -0.825 (inactive) | furin cleavage Z-score (30 min): 0.0903 (inactive)

CALIAFASRGAGNASASA [HC1120]
furin cleavage Z-score (7.5 min): 0.403 (inactive) | furin cleavage Z-score (15 min): -0.694 (inactive) | furin cleavage Z-score (30 min): 0.0807 (inactive)

CAPIIRKSRGAGNASASA [FS-1472]
furin cleavage Z-score (7.5 min): 10 (active) | furin cleavage Z-score (15 min): 10.9 (active) | furin cleavage Z-score (30 min): 7.97 (active)

CAEPPRPRRGAGNASASA [FS-992]
furin cleavage Z-score (7.5 min): -0.496 (inactive) | furin cleavage Z-score (15 min): -0.299 (inactive) | furin cleavage Z-score (30 min): 0.0496 (inactive)

CAGALRPRRGAGNASASA [FS-421]
furin cleavage Z-score (7.5 min): 1.31 | furin cleavage Z-score (15 min): 0.929 (inactive) | furin cleavage Z-score (30 min): 0.673 (inactive)

CAASSRPRRGAGNASASA [FS-10]
furin cleavage Z-score (7.5 min): 5.57 (active) | furin cleavage Z-score (15 min): 4.59 (active) | furin cleavage Z-score (30 min): 4.78 (active)

CAPGRRPRRGAGNASASA [FS-68]
furin cleavage Z-score (7.5 min): 10.4 (active) | furin cleavage Z-score (15 min): 9.49 (active) | furin cleavage Z-score (30 min): 8.86 (active)

CAKNSRKLRGAGNASASA [FS-258]
furin cleavage Z-score (7.5 min): 0.0851 (inactive) | furin cleavage Z-score (15 min): 1.03 | furin cleavage Z-score (30 min): 2.96

CAHLHQNIVDAGNASASA [HC506]
furin cleavage Z-score (7.5 min): -0.675 (inactive) | furin cleavage Z-score (15 min): -0.105 (inactive) | furin cleavage Z-score (30 min): -1.09 (inactive)

CASPTTALVMAGNASASA [HC324]
furin cleavage Z-score (7.5 min): 0.089 (inactive) | furin cleavage Z-score (15 min): -0.626 (inactive) | furin cleavage Z-score (30 min): -1.02 (inactive)

CARQRRLVLVAGNASASA [FS-2764]
furin cleavage Z-score (7.5 min): -0.772 (inactive) | furin cleavage Z-score (15 min): -0.609 (inactive) | furin cleavage Z-score (30 min): 1.17

CARNRRIITVAGNASASA [FS-3198]
furin cleavage Z-score (7.5 min): 0.0348 (inactive) | furin cleavage Z-score (15 min): -1.25 (inactive) | furin cleavage Z-score (30 min): 0.314 (inactive)

CARQPRVDFVAGNASASA [FS-2064]
furin cleavage Z-score (7.5 min): -1.17 (inactive) | furin cleavage Z-score (15 min): -0.264 (inactive) | furin cleavage Z-score (30 min): -0.469 (inactive)

CARQRRAFQVAGNASASA [FS-2508]
furin cleavage Z-score (7.5 min): 1.92 | furin cleavage Z-score (15 min): 4.22 (active) | furin cleavage Z-score (30 min): 6.29 (active)

CARQRRARFVAGNASASA [FS-1770]
furin cleavage Z-score (7.5 min): 6.58 (active) | furin cleavage Z-score (15 min): 8.49 (active) | furin cleavage Z-score (30 min): 7.14 (active)

CARERRYSTVAGNASASA [FS-2551]
furin cleavage Z-score (7.5 min): -0.101 (inactive) | furin cleavage Z-score (15 min): 1.01 | furin cleavage Z-score (30 min): 0.281 (inactive)

CARQRRAITVAGNASASA [FS-2509]
furin cleavage Z-score (7.5 min): 4.39 (active) | furin cleavage Z-score (15 min): 7.17 (active) | furin cleavage Z-score (30 min): 7.22 (active)

CAVVCMSMSYAGNASASA [HC88]
furin cleavage Z-score (7.5 min): -1.17 (inactive) | furin cleavage Z-score (15 min): -0.925 (inactive) | furin cleavage Z-score (30 min): 0.213 (inactive)

CAPPSWDQMWAGNASASA [HC961]
furin cleavage Z-score (7.5 min): 1.06 | furin cleavage Z-score (15 min): -0.132 (inactive) | furin cleavage Z-score (30 min): 1

CAVKNGTMRIAGNASASA [HC1180]
furin cleavage Z-score (7.5 min): 2.3 | furin cleavage Z-score (15 min): 1.25 | furin cleavage Z-score (30 min): 0.508 (inactive)

CARFRRKRRHAGNASASA [FS-854]
furin cleavage Z-score (7.5 min): 9.74 (active) | furin cleavage Z-score (15 min): 9.95 (active) | furin cleavage Z-score (30 min): 7.32 (active)

CADTERKRRHAGNASASA [FS-411]
furin cleavage Z-score (7.5 min): 8.87 (active) | furin cleavage Z-score (15 min): 11 (active) | furin cleavage Z-score (30 min): 9.59 (active)

CADLYLVTRHAGNASASA [HC725]
furin cleavage Z-score (7.5 min): -0.523 (inactive) | furin cleavage Z-score (15 min): -1.17 (inactive) | furin cleavage Z-score (30 min): -0.885 (inactive)

CAHELRHRRHAGNASASA [FS-170]
furin cleavage Z-score (7.5 min): 11 (active) | furin cleavage Z-score (15 min): 10.9 (active) | furin cleavage Z-score (30 min): 11 (active)

CAAEARKNRPAGNASASA [FS-1508]
furin cleavage Z-score (7.5 min): -0.91 (inactive) | furin cleavage Z-score (15 min): 0.425 (inactive) | furin cleavage Z-score (30 min): -1.59 (inactive)
